The sample as a whole holds a higher share of hits than the screen did.
Pf Dd2 inh = blocks in vitro growth of P. falciparum Dd2 | P. falciparum Dd2 growth, SYBR Green, 72 h | Potency, µM (highest dose often 28.9 µM), without a hit: top-dose activity, negative = inhibition, actives largely listed as inhibitors | hit rate 4.3% among 120,000; active means well fitted inhibition curve with a large enough effect;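 further: plate controls were DMSO vehicle for no effect and reference drug for full effect; nearly all actives have a fitted effect of over 65% in size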
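Readout: SYBR Green fluorescence, 485 nm excitation, 535 nm emission, after ~16 h lysis at 37C. Before that, Dd2-infected red cells (2.5% hematocrit) grew 72 h with compound, 29 uM top final concentration.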
* marks the source's active call; other numbers are inactive results; i = inactive; [ ] = dose if it differs, or a comment. Potency means the concentration at half of the fitted maximal effect.

SMILES | Pf Dd2 inh
CC(=O)c1ccc(NC(=O)CCSc2nc(-c3ccco3)cc(C(F)(F)F)n2)cc1 | -6%
CCC(=O)NCCC1CCN(C(=O)Nc2cc(F)cc(F)c2)CC1 | -21%
Cc1cccc(N2CCN(C(=O)c3cnn(-c4cccc(Cl)c4C)c3C3CCNCC3)CC2)c1C | 11µM*
CN(C)c1ccc(CNC(=O)CCCN2C(=O)CCn3nc(-c4cccn4C)cc32)cc1 | -2%
Cc1cc(CN(C)C2CCc3nn(C)c(=O)n3CC2)n(C)n1 (centres undefined) | i
CCc1ccc(C(=O)N2CCCC(c3noc(-c4cc5c(=O)[nH]c(C)cn5n4)n3)C2)cc1 (centres undefined) | 0.89µM*
CCCNC(=O)C(NC(=O)c1cccc(OC)c1)C1CCN(C(=O)c2cccc(OC)c2)CC1 (centres undefined) | -4%
Cc1cc(NC(=O)Cn2ccn3nc(-c4ccccc4)c(CO)c3c2=O)n[nH]1 | 3%
Cc1ccc(CCNC(=O)CCc2cn(Cc3ccccc3C)c3ccccc23)cc1 | 10%
COc1ccc(-c2nn3c(-c4ccccc4C)nnc3c3ccccc23)cc1 | 11µM*
CCC(=O)C1=C(c2ccc(OC)c(OC)c2)N(C(=O)CC)n2c(nnc2-c2ccc(C)cc2)S1 | -4%
Cc1ccc(C)c(NC(=O)Cn2c(=O)n(CC(=O)NCCc3ccccc3)c(=O)c3ccccc32)c1 | 43%
Cc1ccc2c(CC(=O)N3CCOc4ccc(CN5CCOCC5)cc4C3)cc(=O)oc2c1 | i
COc1cc(O)ccc1C1CC(=O)Nc2c1c(=O)nc(SCc1ccccc1C)n2C (centres undefined) | -24%
Cc1cc(C)cc(Nc2cc(-c3ccccc3)nc(C)n2)c1 | 11µM*
COCCNC(=O)c1ccc(Cn2c(SCC(N)=O)nc3ccccc3c2=O)cc1 | -27%
O=C1N(Cc2ccccn2)C[C@H]2CN(C3CCOCC3)CCN12 | -7%[44.1 µM]
Cc1ccc(-c2nc(CS(=O)CC(=O)O)c(C)o2)cc1 (centres undefined) | 5%
CC(=O)N1Cc2ccccc2OC2(CCN(C(=O)c3c(C)noc3C)CC2)C1 | 5%
COc1ccc(C)cc1NC(=O)c1c(C)oc2ncn(CC(C)C)c(=O)c12 | -13%
NC(=O)C1(N2CCCCC2)CCN(c2ncncc2-c2nc(-c3ccccc3)no2)CC1 | i
c1ccc(-c2noc(-c3cncnc3N3CCN(c4ccccc4)CC3)n2)cc1 | -11%
COC[C@@H]1CN(C(=O)c2cccn2C)C[C@H]1c1ccccn1 | 2%
Cc1cccc(-n2ccnc2SCC(=O)Nc2ccc(F)cc2F)c1C | 3%
CN1Cc2ccc(NCc3ccccc3)nc2C(C)(C(=O)NC2CCC2)C1 (centres undefined) | 4µM*
SMILES | Pf Dd2 inh
O=C(NCCC1=CCCCC1)c1cc2n(n1)CC(c1ccc3c(c1)OCO3)OC2 (centres undefined) | i
Cc1ccc(CNC(=O)c2noc(-c3ccc4c(c3)OCO4)n2)cc1 | i
Cc1cccc(C)c1-c1cc(C(=O)NC2CC2)c2cnn(C)c2n1 | 1%
CC(C)c1ccc(S(=O)(=O)c2nnn3c2nc(N2CCCC2)c2sccc23)cc1 | 0%
COCCNC(=O)[C@@H]1C[C@H](Oc2ccccc2)CN1C(=O)c1ccc(OC)nc1OC | 37%
Cc1ccc(C(=O)N2CCC(n3cc(-c4nc(C5CC5)no4)nn3)C2)cc1C (centres undefined) | -25%
O=S(=O)(Nc1nc2n(n1)C(c1ccc(F)cc1)C=C(c1ccccc1)N2)c1ccccc1 (centres undefined) | 0%
CC(C)c1ccc(CN2CC(CNC(=O)c3cnn(C)c3)C3(C2)CN(c2ccccc2)C3)cc1 (centres undefined) | i
N#Cc1ccccc1Cn1nnc2c(=O)[nH]c(C3CCCN(S(=O)(=O)c4ccc(F)cc4)C3)nc21 (centres undefined) | i
CCN(Cc1ccccc1)C(=O)C1CCCCC(=O)N1C (centres undefined) | 7%
COc1ccc(C(=O)NCC(c2ccc3c(c2)OCO3)N2CCOCC2)cc1 (centres undefined) | 48%
CN(C)c1ccc(C(=O)NC2CCCN(c3cc(-c4ccc(F)cc4)[nH]n3)C2)cc1 (centres undefined) | i
CC1Oc2ccc(NC(=O)c3ccc([N+](=O)[O-])cc3)cc2CN(Cc2ccccc2F)C1=O (centres undefined) | i
CCC(C(=O)Nc1ccc2c(c1)CN(Cc1ccccc1OC)C(=O)C(C)O2)c1ccccc1 (centres undefined) | 2.5µM*
CCN(CC)C(=O)C1=C(C)Nc2nc3ccccc3n2C1c1ccc(Cl)cc1 (centres undefined) | -10%
CCCCCn1c(=O)[nH]c2cc(C(=O)N3CCN(c4ccccc4)CC3)ccc2c1=O | 9%
CCCc1cnc2c(c1SCc1cccc(C)c1)c(=O)n(C)c(=O)n2C | 11µM*
COc1ccc(CNC(=O)C2CCN(c3nnc(C)c4c(C)n(-c5ccc(C)cc5)nc34)CC2)cc1 | 7.9µM*
COc1ccc(-c2cc(N3CCC(NC(=O)c4ccccc4C)C3)n[nH]2)cc1 (centres undefined) | i
CCC(C)(C)C(=O)NC1CCN(C(=O)N2CC3CC(C2)[C@H]2CCCC(=O)N2C3)CC1 (some centres undefined) | -3%
Oc1ccccc1-c1nc(/C=C/c2ccccc2Cl)no1 | i
CCCCN1C(=O)C(O)(c2c(C)[nH]c3ccccc23)c2ccccc21 (centres undefined) | -9%
COc1ccc(NC(=O)c2c(NCc3cccc(OC)c3)sc3c2CCCC3)cc1 | 10µM*
Cc1ccc(-n2c(SCC(=O)Nc3ccc4c(c3)OCO4)nc3c([nH]c4ccccc43)c2=O)cc1 | 10µM*
Fc1c(Cl)cccc1Nc1ncncc1-c1nc(-c2ccccc2)no1 | i
SMILES | Pf Dd2 inh
Cn1cc(-c2cnc3[nH]cc(CC(=O)N4CCN(Cc5ccccc5)CC4)c3c2)cn1 | i
CCn1cc(C(=O)NCCCN2CCCC(C)C2)c(=O)c2cc(S(=O)(=O)N(C)C3CCCCC3)ccc21 (centres undefined) | 1µM*
CC(=O)Nc1ccc(-n2ccnc2-c2ccc(O)c(CN(C)C)c2)cc1 | -16%
COc1ccc(C(=O)Nc2ccc3c(N4CCCCC4)ncnc3c2)cc1 | -22%
CCC(C(=O)Nc1ccc(C(C)=O)cc1)n1cnc2nc3c(cc2c1=O)CCCC3 (centres undefined) | 10µM*
OC1(CN2CCN(C(c3ccccc3)c3ccccc3)CC2)CNCCOC1 (centres undefined) | 6.3µM*
C[C@@H]1C(=O)O[C@H]2[C@H]1CC[C@@]1(C)Cc3sc(NS(=O)(=O)c4ccc(F)c(Cl)c4)nc3[C@@H](C)[C@H]21 | -13%
COc1cccc(CN2CC[C@@H]3C(=O)NCCCCCCN(Cc4ccncc4)[C@@H]3C2)n1 | 4µM*
CC1=C[C@@H](CNC(=O)c2cncnc2)[C@H](C(C)C)C[C@H]1Cc1nnc(-c2ccccc2F)o1 | -5%
CCN1c2cc(C(=O)Nc3ccc(Cl)c(Cl)c3)ccc2C(=O)N2CCCCC21 (centres undefined) | -8%
O=C(CSc1nc2c(c(=O)[nH]1)CN(Cc1ccc3c(c1)OCO3)CC2)Nc1cccc(Cl)c1 | 49%
O=C(NCc1ccc(F)cc1)c1csc(N2CCN(c3ccccc3F)CC2)n1 | i
Cc1ccc2occ(CC(=O)N(Cc3ccc(N(C)C)cc3)C3CCS(=O)(=O)C3)c2c1 (centres undefined) | -25%
O=C(Cc1c[nH]c2ccccc12)N1CCCC2(C1)Nc1cccnc1NC2=NC1CCCC1 (centres undefined) | -18%[5.79 µM]
O=C(Nc1c(C(=O)N2CCN(c3ccccc3F)CC2)oc2ccccc12)c1ccco1 | 4%
CO[C@H]1COCCN(C(=O)c2ccc(F)cc2)C1 | 15%[44.1 µM]
COCC(=O)Nc1nc2c(s1)C[C@]1(C)CC[C@@H]3[C@H](OC(=O)[C@H]3C)[C@H]1[C@@H]2C | -4%[44.1 µM]
Oc1ccccc1CN(CCN1CCCCC1)CC1CCCN(C2CCCC2)C1 (centres undefined) | i
Cn1cccc1C(=O)N1CCCN(Cc2ccncc2)C(c2ccccc2)CC(=O)NCC1 (centres undefined) | 2.5µM*
CNC(=O)c1c(NC(=O)c2ccc(S(=O)(=O)N3CCCCC3C)cc2)sc2c1CCC2 (centres undefined) | i
O=C(NCCc1ccco1)C1CC(=O)N(c2n[nH]c3cc(Br)ccc23)C1 (centres undefined) | -3%

Bioassay records from PubChem.
